{"source": "PubChem BioAssay (Tox21)", "note": "Values joined by “and” are separate entries in the source; they are usually repeats but may differ in a detail not shown here. Identical values can stand only once. Inconclusive results are not listed. A call without a number means that no potency is given here. Where a structure was tested more than once in an assay, its records may differ in their call. Active and inactive are the calls of the source. Unless noted, calls come from the whole dose curve; as a rule, active = well fitted curve in the direction sought with a large enough effect in the repeat runs; inconclusive = weak or mixed curves; inactive = no such curve, though single readings can be large; an effect the other way counts as inactive or inconclusive.", "data": [{"target": "Thyrotropin-releasing hormone receptor (Homo sapiens) (UniProt P34981)", "sequence (P34981 whole entry, looked up)": "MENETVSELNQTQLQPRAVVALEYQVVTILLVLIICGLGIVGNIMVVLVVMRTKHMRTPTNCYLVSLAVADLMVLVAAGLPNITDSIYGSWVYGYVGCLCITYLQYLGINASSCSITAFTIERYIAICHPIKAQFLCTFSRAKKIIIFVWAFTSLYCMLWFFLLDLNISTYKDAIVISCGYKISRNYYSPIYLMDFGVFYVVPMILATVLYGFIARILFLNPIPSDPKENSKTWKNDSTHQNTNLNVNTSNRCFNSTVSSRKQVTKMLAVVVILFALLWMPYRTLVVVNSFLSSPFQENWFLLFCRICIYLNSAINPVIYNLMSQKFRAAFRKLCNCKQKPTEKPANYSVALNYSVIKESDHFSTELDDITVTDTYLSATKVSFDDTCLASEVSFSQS", "assay": "qHTS assay to identify small molecule agonists of the thyrotropin-releasing hormone receptor (TRHR) signaling pathway (AID 1346891; calls by dose curve)", "conditions": "TRHR-HEK293 calcium fluorescence, agonist mode; series mostly up to 57.6 µM", "method_in_brief": "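Readout was intracellular calcium fluorescence in TRHR-Hek293 cells. Cells were incubated 18 h, dye-loaded 2 h at 37 °C, and treated with compound in agonist mode.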", "values": [{"smiles": "O=Nc1ccc(O)cc1", "Potency": "inactive"}, {"smiles": "CC1(C)O[C@@H]2C[C@H]3[C@@H]4C[C@H](F)C5=CC(=O)CC[C@]5(C)[C@H]4[C@@H](O)C[C@]3(C)[C@]2(C(=O)CO)O1", "Potency": "inactive"}, {"smiles": "C[C@@H]1O[C@@H](OC[C@H]2O[C@@H](Oc3c(-c4ccc(O)c(O)c4)oc4cc(O)cc(O)c4c3=O)[C@H](O)[C@@H](O)[C@@H]2O)[C@H](O)[C@H](O)[C@H]1O", "Potency": "inactive"}, {"smiles": "Clc1ccc(Cl)c(Cl)c1Cl", "Potency": "inactive"}, {"smiles": "CC(C)Cc1ccccc1", "Potency": "inactive"}, {"smiles": "OCC#CCO", "Potency": "inactive"}, {"smiles": "C=C(C)C(=O)OCC(CC)(COC(=O)C(=C)C)COC(=O)C(=C)C", "Potency": "inactive"}, {"smiles": "O=C(c1cc(O)c(O)c(O)c1)c1ccc(O)c(O)c1O", "Potency": "inactive"}, {"smiles": "C=C(C)C(=O)OCCCCCC", "Potency": "inactive"}]}, {"test_system": "not listed separately", "assay": "Human pregnane X receptor (PXR) small molecule agonists, qHTS cell viability counter screen (AID 1346977); note: nearly all actives have a fitted effect of over 50% in size; note: potency is the fitted concentration of half-maximal effect", "conditions": "PXR-Luc HepG2 viability, CellTiter-Fluor, 24 h; series mostly up to 92.4 µM", "method_in_brief": "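In each well, the PXR reporter HepG2 line was checked for viability: CellTiter-Fluor reagent added 23hr post-dosing, fluorescence read after 1hr incubation at 37C.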", "values": [{"smiles": "Nc1cc(-c2ccncc2)c[nH]c1=O", "Potency": "inactive"}, {"smiles": "Oc1ccc(OCc2ccccc2)cc1", "Potency": "inactive"}, {"smiles": "CCOC(=O)C1OC1c1ccccc1", "note": "(stereo not given)", "Potency": "inactive"}, {"smiles": "O=C(O)c1ccc([N+](=O)[O-])cc1", "Potency": "inactive"}, {"smiles": "Cc1cc(=O)[nH]c(C(C)C)n1", "Potency": "inactive"}, {"smiles": "NC(=O)/N=N/C(N)=O", "Potency": "inactive"}, {"smiles": "CCCCCCCCCCCCOCC1CO1", "note": "(stereo not given)", "Potency": "inactive"}, {"smiles": "O=S(=O)(O)CCS", "Potency": "inactive"}, {"smiles": "O=C(O)c1cc(-c2ccccc2)nc2ccccc12", "Potency": "inactive"}, {"smiles": "OC1CCCC1", "Potency": "inactive"}, {"smiles": "COC(=O)c1ccccc1O", "Potency": "inactive"}, {"smiles": "Cc1ccc(N)c(S(=O)(=O)O)c1", "Potency": "inactive"}, {"smiles": "CCCCOCCOCCOC(=O)CCCCC(=O)OCCOCCOCCCC", "Potency": "inactive"}, {"smiles": "CCCCC(CC)COC(C)=O", "note": "(stereo not given)", "Potency": "inactive"}, {"smiles": "CC1=C(/C=C/C(C)=C/C=C/C(C)=C/CO)C(C)(C)CCC1", "Potency": "inactive"}, {"smiles": "Cc1cc(Cc2ccc(N)c(C)c2)ccc1N", "Potency": "inactive"}, {"smiles": "NCCc1ccc(O)c(O)c1", "Potency": "30.7 µM (active)"}, {"smiles": "C=C(C#N)C(=O)OCC", "Potency": "inactive"}, {"smiles": "O=[N+]([O-])C(CO)(CO)CO", "Potency": "758 nM (active) and inactive"}, {"smiles": "NS(=O)(=O)c1cc2c(cc1Cl)NC=NS2(=O)=O", "Potency": "inactive"}, {"smiles": "CCOC(=O)/C=C\\C(=O)OCC", "Potency": "inactive"}, {"smiles": "CC(C)(N=C=O)c1cccc(C(C)(C)N=C=O)c1", "Potency": "inactive"}, {"smiles": "CC[Si](OC(C)=O)(OC(C)=O)OC(C)=O", "Potency": "inactive"}, {"smiles": "C=C(C)C(=O)OCCCCCCCCCCCC", "Potency": "inactive"}, {"smiles": "C=C(C)C(=O)OCCC[Si](OC)(OC)OC", "Potency": "inactive"}, {"smiles": "COCC(C)O", "note": "(stereo not given)", "Potency": "inactive"}, {"smiles": "O=C1CCCCC1", "Potency": "inactive"}, {"smiles": "CCCCCCCCCCCCN", "Potency": "inactive and 30.6 µM (active)"}, {"smiles": "CC1CC(OC(=O)c2ccccc2O)CC(C)(C)C1", "note": "(stereo not given)", "Potency": "inactive"}, {"smiles": "O=Nc1ccc(O)cc1", "Potency": "inactive"}, {"smiles": "CC1(C)O[C@@H]2C[C@H]3[C@@H]4C[C@H](F)C5=CC(=O)CC[C@]5(C)[C@H]4[C@@H](O)C[C@]3(C)[C@]2(C(=O)CO)O1", "Potency": "inactive"}, {"smiles": "C[C@@H]1O[C@@H](OC[C@H]2O[C@@H](Oc3c(-c4ccc(O)c(O)c4)oc4cc(O)cc(O)c4c3=O)[C@H](O)[C@@H](O)[C@@H]2O)[C@H](O)[C@H](O)[C@H]1O", "Potency": "inactive"}, {"smiles": "Clc1ccc(Cl)c(Cl)c1Cl", "Potency": "inactive"}, {"smiles": "CC(C)Cc1ccccc1", "Potency": "inactive"}, {"smiles": "OCC#CCO", "Potency": "inactive"}, {"smiles": "C=C(C)C(=O)OCC(CC)(COC(=O)C(=C)C)COC(=O)C(=C)C", "Potency": "inactive"}, {"smiles": "O=C(c1cc(O)c(O)c(O)c1)c1ccc(O)c(O)c1O", "Potency": "39.8 µM (active) and 61.1 µM (active)"}, {"smiles": "C=C(C)C(=O)OCCCCCC", "Potency": "inactive"}]}, {"test_system": "not listed separately", "assay": "Caspase-3/7 induction in HepG2 cells by small molecules, qHTS assay (AID 1346978); note: nearly all actives have a fitted effect of over 15% in size; note: potency is the fitted concentration of half-maximal effect", "conditions": "HepG2 caspase-3/7 activation, Caspase-Glo luminescence, 17 h; series mostly up to 92.4 µM", "method_in_brief": "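Wild-type HepG2 cells (2,000/well) were settled 5 h at 37 C, 5% CO2, then exposed to compounds in DMSO for 17 h. Caspase-3/7 activity was read by luminescence 30 min after adding Caspase-Glo 3/7 reagent at room temperature.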", "values": [{"smiles": "Nc1cc(-c2ccncc2)c[nH]c1=O", "Potency": "inactive"}, {"smiles": "Oc1ccc(OCc2ccccc2)cc1", "Potency": "inactive"}, {"smiles": "CCOC(=O)C1OC1c1ccccc1", "note": "(stereo not given)", "Potency": "inactive"}, {"smiles": "O=C(O)c1ccc([N+](=O)[O-])cc1", "Potency": "inactive"}, {"smiles": "Cc1cc(=O)[nH]c(C(C)C)n1", "Potency": "inactive"}, {"smiles": "NC(=O)/N=N/C(N)=O", "Potency": "inactive"}, {"smiles": "CCCCCCCCCCCCOCC1CO1", "note": "(stereo not given)", "Potency": "inactive"}, {"smiles": "O=S(=O)(O)CCS", "Potency": "inactive"}, {"smiles": "O=C(O)c1cc(-c2ccccc2)nc2ccccc12", "Potency": "inactive"}, {"smiles": "OC1CCCC1", "Potency": "inactive"}, {"smiles": "COC(=O)c1ccccc1O", "Potency": "inactive"}, {"smiles": "Cc1ccc(N)c(S(=O)(=O)O)c1", "Potency": "inactive"}, {"smiles": "CCCCOCCOCCOC(=O)CCCCC(=O)OCCOCCOCCCC", "Potency": "inactive"}, {"smiles": "CCCCC(CC)COC(C)=O", "note": "(stereo not given)", "Potency": "inactive"}, {"smiles": "CC1=C(/C=C/C(C)=C/C=C/C(C)=C/CO)C(C)(C)CCC1", "Potency": "inactive"}, {"smiles": "Cc1cc(Cc2ccc(N)c(C)c2)ccc1N", "Potency": "inactive"}, {"smiles": "NCCc1ccc(O)c(O)c1", "Potency": "inactive"}, {"smiles": "C=C(C#N)C(=O)OCC", "Potency": "inactive"}, {"smiles": "O=[N+]([O-])C(CO)(CO)CO", "Potency": "inactive"}, {"smiles": "NS(=O)(=O)c1cc2c(cc1Cl)NC=NS2(=O)=O", "Potency": "inactive"}, {"smiles": "CCOC(=O)/C=C\\C(=O)OCC", "Potency": "inactive"}, {"smiles": "CC(C)(N=C=O)c1cccc(C(C)(C)N=C=O)c1", "Potency": "inactive"}, {"smiles": "CC[Si](OC(C)=O)(OC(C)=O)OC(C)=O", "Potency": "inactive"}, {"smiles": "C=C(C)C(=O)OCCCCCCCCCCCC", "Potency": "inactive"}, {"smiles": "C=C(C)C(=O)OCCC[Si](OC)(OC)OC", "Potency": "inactive"}, {"smiles": "COCC(C)O", "note": "(stereo not given)", "Potency": "inactive"}, {"smiles": "O=C1CCCCC1", "Potency": "inactive"}, {"smiles": "CCCCCCCCCCCCN", "Potency": "inactive and 61.1 µM (active)"}, {"smiles": "CC1CC(OC(=O)c2ccccc2O)CC(C)(C)C1", "note": "(stereo not given)", "Potency": "inactive"}, {"smiles": "O=Nc1ccc(O)cc1", "Potency": "inactive"}, {"smiles": "CC1(C)O[C@@H]2C[C@H]3[C@@H]4C[C@H](F)C5=CC(=O)CC[C@]5(C)[C@H]4[C@@H](O)C[C@]3(C)[C@]2(C(=O)CO)O1", "Potency": "inactive"}, {"smiles": "C[C@@H]1O[C@@H](OC[C@H]2O[C@@H](Oc3c(-c4ccc(O)c(O)c4)oc4cc(O)cc(O)c4c3=O)[C@H](O)[C@@H](O)[C@@H]2O)[C@H](O)[C@H](O)[C@H]1O", "Potency": "inactive"}, {"smiles": "Clc1ccc(Cl)c(Cl)c1Cl", "Potency": "inactive"}, {"smiles": "CC(C)Cc1ccccc1", "Potency": "inactive"}, {"smiles": "OCC#CCO", "Potency": "inactive"}, {"smiles": "C=C(C)C(=O)OCC(CC)(COC(=O)C(=C)C)COC(=O)C(=C)C", "Potency": "inactive"}, {"smiles": "O=C(c1cc(O)c(O)c(O)c1)c1ccc(O)c(O)c1O", "Potency": "inactive"}, {"smiles": "C=C(C)C(=O)OCCCCCC", "Potency": "inactive"}]}]}
